Each compound was assayed against AMP-activated protein kinase, AMPK (Homo sapiens) (UniProt P54646+O43741+P54619+Q9UGJ0+Q9Y478+Q13131+Q9UGI9) (assay: AMP-dependent Kinase enzyme assay. An in vitro enzyme assay that detects ADP turnover that is directly proportional to AMPK activity. This uses naive AMPK that is activated during the assay with MK-8722). Settings: 30 µM.
Format: functional
Parameters: scale not given: direction of the effect not stated beside the values

Compound	Percent Effect
CC(C)c1nc2n(n1)CC(NCc1cc3ccccc3o1)CC2 (stereo not given)	0.664%
CC(Cn1ccnc1)NC(=O)NCCN1CCCCCC1=O (stereo not given)	0.204%
CCC(C)Oc1ccc(CNCCNC(C)=O)cc1OC (stereo not given)	2.89%
Cc1nnc(CN(C)CC(=O)NC(C)(C)c2ccc(F)cc2)n1C	6.43%
COc1ccc(Cn2c(CCc3c(C)n[nH]c3C)n[nH]c2=O)cc1	-3.53%
COc1cc(Cl)cc(CN2CCCC(N3CCCC3)C2)c1OC (stereo not given)	4.91%
Cc1nn(C)c(C)c1-c1ccc(=O)n(C(C)C(=O)NCc2ccco2)n1 (stereo not given)	17.2%
Cc1cc(N2CCCC(N(C)C)C2)n2nc(C)cc2n1 (stereo not given)	-1.24%
CN(Cc1nnnn1C1CC1)CC1COc2ccccc2O1 (stereo not given)	4.32%
Cc1noc(-c2ccc(N(C)Cc3ccncn3)nc2)n1	0.463%
COc1ncc(NCc2ccc(F)cc2)cc1C(N)=O	5.39%
Cc1cnc(CCNC(=O)NCCc2ccc(O)cc2)s1	38.4%
CN(Cc1ccc(C#N)cc1)CC1CCS(=O)(=O)C1 (stereo not given)	7.17%
O=C(NCC(O)c1cccc(O)c1)C1CCN(C2CCCCC2)CC1 (stereo not given)	0.496%
Cc1cc(CN2CCC(C3CCN(CCc4ccccc4)C3)CC2)[nH]n1 (stereo not given)	-5.07%
Cc1nnc(CN(C)CC(=O)N2CCCC(C)CC2)n1C (stereo not given)	0.221%
Cc1cc(C2CCCN(Cc3noc(Cc4ccccc4)n3)C2)n[nH]1 (stereo not given)	35%
N#Cc1ccc(Cl)cc1NCC1CC1	5.1%
O=C(CCn1cccn1)NCCOc1ccc2c(c1)OCO2	-5.16%
CC(CN1CCOC1=O)NC(=O)c1ccccc1Oc1ccccc1 (stereo not given)	8.72%

Compound	Percent Effect
COc1ccc2c(c1)CCCC2CC(=O)NCC(C)(C)C(=O)O (stereo not given)	0.926%
Cc1nn(C)c(C)c1C1COCCN1C(=O)CC(C)(C)C (stereo not given)	-3.31%
O=C(Cn1cc(-c2ccccc2)cn1)N1CCNC1=O	0.445%
CCc1nnc(CS(=O)(=O)c2ccc(C)cc2)n1C	6.29%
CC(C)c1nnc2n1CCN(Cc1ccc3c(c1)OCCO3)C2	3.43%
N#CC1(NC(=O)c2c(F)ccc(OC(F)F)c2F)CCOCC1	-2.32%
CN(C)c1nccnc1C1CCN(C(=O)C2(C)CCCCN2C)CC1 (stereo not given)	9.26%
COCc1c(Br)cccc1NC(=O)CC(F)(F)F	-6.57%
COc1ccccc1NC(=O)CCNC(=O)c1ccoc1	-6.87%
CN(CC(=O)NCC(=O)Nc1ccc(F)cc1)Cc1cccs1	-1.85%
c1nc(N2CCCC2)ncc1CN1CCCC(CN2CCCCC2)C1 (stereo not given)	-7.34%
CN(C)c1cccc(C(=O)N2CCn3c(nnc3C3CC3)C2)c1	-2.33%
COCC(=O)NCCc1nc2cc(-c3ccc(OC)cc3)ncn2n1	8.07%
Cc1cccc2nc(CN3CCC(N4CCN(C)C4=O)CC3)cn12	6.81%
CCc1ccc2nc(C)cc(C(=O)NC[C@@H]3CCNC[C@H]3O)c2c1	-4.5%
Cc1cc(C)c2[nH]c(C(=O)NCCN3CCOC3=O)c(C)c2c1	16.4%
COc1ccc(C2CCN(CCCC#N)CC2)cc1	3.86%
CCOc1ccccc1CN(C)C(=O)CN1C(=O)OC[C@@H]1C(C)C	5.19%
CNS(=O)(=O)CC(=O)NCc1cc2c(s1)CCC(C)(C)C2	-1.02%
Cc1ncn(CCNC(=O)Nc2ccc(OC(F)(F)F)cc2)c(=O)c1C	2.14%

From ChEMBL document CHEMBL3988442, “University of Dundee, Small-Polar-MMV Screening Library” (2021)
